# Bioassay records (PubChem)
# A3G deaminase: blocks human APOBEC3G single-stranded DNA deamination. recombinant A3G, ssDNA deamination FAM/TAMRA fluorescence. inhibition, % at 20 µM. 330,000 tested, 0.28% active;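 active = inhibition of at least 40% at 20 µM, with no more than 30% in the related APOBEC3A deaminase screen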;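 note: plate controls were DMSO wells with A3G for no effect and wells lacking A3G enzyme for full effect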
# Target sequence (Q9HC16 whole entry, looked up): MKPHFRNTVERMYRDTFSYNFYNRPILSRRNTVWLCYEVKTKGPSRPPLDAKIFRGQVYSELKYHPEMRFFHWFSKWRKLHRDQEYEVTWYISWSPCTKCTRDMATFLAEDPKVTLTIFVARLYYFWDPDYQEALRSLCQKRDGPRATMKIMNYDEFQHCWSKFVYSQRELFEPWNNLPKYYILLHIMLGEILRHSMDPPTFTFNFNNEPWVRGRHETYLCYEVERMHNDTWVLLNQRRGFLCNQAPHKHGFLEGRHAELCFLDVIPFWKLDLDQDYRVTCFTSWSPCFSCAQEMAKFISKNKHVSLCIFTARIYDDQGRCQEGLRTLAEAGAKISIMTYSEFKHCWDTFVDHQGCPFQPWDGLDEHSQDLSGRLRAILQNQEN
# aDG glyco act: alpha-DG glycosylation activation | Pro5-aDG cells, alpha-DG glycosylation AlphaScreen (IIH6); 0% Pro5, 100% B10-LARGE cell signal | AID 624168 | 360,000 tested, 0.22% active | activation, % at 10 µM;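 active = activation of at least 8% versus controls, or a plate z-score of at least 8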;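 note: Pro5 are CHO cells carrying HIG-tagged alpha-DG that lacks glycosylation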
# ALR inh: blocks human ALR sulfhydryl oxidase activity. purified ALR, DTT oxidation, H2O2 HRP-luminol luminescence. inhibition, % (no concentration beside the values). 290,000 tested, 3.8% active. AID 485317;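 active = mean replicate inhibition above about 79%, with every replicate also reaching it, limit read from the data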
# rCAG binder: binds r(CAG) RNA repeats; r(CAG) RNA repeat, TO-PRO-1 dye displacement fluorescence; inhibition, % at 3 µM; 370,000 tested, 1.3% active; AID 651821;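 active = inhibition above the plate cutoff, the mean of all test compounds on that plate plus 3 SD, cut at about 35% in these data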;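 note: 0% = DMSO alone and 100% = 100 µM mitoxantrone as full dye displacement; higher means more dye released from RNA so lower well fluorescence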
# APOBEC3A inh: blocks human APOBEC3A ssDNA deamination | inhibition, % at 20 µM | P31941 | recombinant A3A, FAM/TAMRA ssDNA deamination fluorescence | 330,000 tested, 0.41% active | AID 493011;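 active = at least 40% inhibition at 20 µM here, with at most 30% in a related deaminase screen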;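 note: plate controls were A3A with DMSO for no effect and wells lacking A3A enzyme for full effect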
# Target sequence (P31941 whole entry, looked up): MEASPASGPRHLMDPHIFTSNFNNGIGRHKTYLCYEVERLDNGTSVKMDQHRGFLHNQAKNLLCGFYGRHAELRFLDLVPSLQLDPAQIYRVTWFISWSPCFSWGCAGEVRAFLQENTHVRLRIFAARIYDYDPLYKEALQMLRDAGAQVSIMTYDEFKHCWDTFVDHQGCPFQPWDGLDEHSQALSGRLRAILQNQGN
# PHOSPHO1 inh: inhibitors of human PHOSPHO1 phosphatase. inhibition, % at 13.3 µM. recombinant PHOSPHO1, absorbance phosphatase assay. 290,000 tested, 1.1% active; in the data active = inhibition above about 60%
# Active calls of the source: *; . = no result given. This is a sample that favours compounds with a hit; in the whole collection about 5.4% have one here.
SMILES,A3G deaminase,aDG glyco act,ALR inh,rCAG binder,APOBEC3A inh,PHOSPHO1 inh
COC(=O)[C@]12C[C@H](CC(=O)NCc3cccs3)C(=O)N(Cc3ccc(Cl)cc3Cl)C1=C[C@H](COCc1ccccc1)O[C@@H]2C,.,.,.,8,.,.
COc1ccc(NC(=O)CSc2nc3cccnc3n2C)cc1,-7,0,99*,0,-4,14
CCN(CC)CCCNC(=O)c1oc(=O)c2ccccc2c1-c1ccc(C)cc1,.,.,.,6,.,.
COc1ccccc1CNC(=O)N1CCN(Cc2nc3ccccc3c(=O)[nH]2)CC1,.,.,.,3,.,.
COC(=O)[C@H]1C[C@@]2(c3ccccc3)c3ccccc3N(S(=O)(=O)c3ccccc3)[C@H]2N1,.,.,.,4,.,.
COc1ccc(-c2nc(N=Nc3ccc(O)cc3)n[nH]2)cc1,-9,-1,.,3,-1,-9
N=c1n(CCN2CCOCC2)c2ccccc2n1CC(=O)c1cccc([N+](=O)[O-])c1,-7,1,2,3,-3,30
CCOc1cccc2sc(NN)nc12,.,0,.,34,.,61*
CC(NC(=O)C(=O)N1CCOCC1)C(c1cccs1)N1CCN(c2ccc(F)cc2)CC1 (centres undefined),4,0,98*,-7,-1,49
Cc1[nH]c2ccc(C(=O)N3CCCCC3)cc2c1C,0,0,96*,-3,1,-19
Cc1ccc(-n2c(Cc3cccs3)nnc2SCC(=O)Nc2cccc3ccccc23)cc1,.,.,.,7,.,.
O=C(CSC1=NCCS1)Nc1ccc2ccccc2c1,-4,0,99*,2,0,57
Cc1ccc(F)c(S(=O)(=O)NC(=O)C2(C)CCN2C(=O)Cc2ccc(C(C)(C)C)cc2)c1 (centres undefined),.,0,.,32,.,.
CC(=O)NC(c1ccccc1)c1nc(-c2cccnc2)cs1 (centres undefined),.,0,.,2,.,.
O=c1[nH]c(-c2ccccc2)cn1C1CCN(Cc2ccc(-c3nc4ccccc4nc3-c3ccccc3)cc2)CC1,.,.,.,11,.,.
COc1ccc(NC(=O)CSc2nccn2Cc2ccccc2)cc1,13,0,-5,-4,1,-34
COC(=O)C1(Cc2ccc(O)cc2)OC(=O)C(O)=C1c1ccc(O)cc1 (centres undefined),5,0,99*,8,13,8
NC(=O)c1ccsc1NC(=O)COC(=O)COc1ccccc1F,-4,0,78*,0,-1,-16
C[C@@H]1CCCN1c1cccc2c1S(=O)(=O)N1CC[C@H](C1)O2,.,.,.,5,.,.
Nn1c(SCc2c(Cl)cccc2Cl)nnc1-c1n[nH]c2c1CCC2,.,.,.,1,.,.
COc1ccc(C(=O)O[C@@H]2CCC[C@@]3(C(=O)N(Cc4ccccc4)c4ccccc43)[C@H]2NC(=O)CCc2ccccc2)cc1OC,.,.,.,11,.,.
CCOc1ccc(CCN2C(=S)N([C@@H](CC(C)C)CN3CCCC3CN3C(=S)NC[C@@H]3CC(C)C)C[C@@H]2Cc2ccccc2)cc1 (some centres undefined),.,0,.,2,.,.
COc1ccccc1CNC(=O)Cn1cccc1C(=O)c1ccccc1C,0,1,-1,-4,0,75*
O=C(NNC(=S)NC(=O)c1cccnc1)c1ccc(F)cc1,25,0,98*,-2,4,85*
COc1ccc(-c2cn3cc(C)ccc3n2)cc1Br,-5,94*,5,0,2,-7
SMILES,A3G deaminase,aDG glyco act,ALR inh,rCAG binder,APOBEC3A inh,PHOSPHO1 inh
CCCC(=O)Nc1c2c(nn1-c1ccc(C)cc1C)CSC2,-3,0,5,5,-6,72*
Cc1cccc(Nc2nc(-c3ccc(O)c(O)c3)cs2)n1,-6,0,99*,20,0,31
CCSCc1nnc(SCC(=O)Nc2nccs2)n1CC,5,0,-14,-6,4,60*
COC(=O)C1=C(C)N(CC(C)C)C(=S)NC1c1ccc(-c2ccccc2)cc1 (centres undefined),.,.,.,2,.,.
COc1cccc2sc3ccc(NCc4ccc5c(c4)OCO5)cc3c(=O)c12,-9,0,92*,8,-1,-2
CC(=O)Nc1c(O)nc(SCC(=O)Nc2ccc(C(C)=O)cc2)[nH]c1=O,-5,0,98*,2,-1,-1
O=C(C(=O)N1CCC(CNS(=O)(=O)c2ccc3ccccc3c2)CC1)c1cc2ccccc2o1,.,.,.,8,.,.
O=C(CSc1nccc2ccccc12)N1CCN(c2ccccn2)CC1,-8,0,98*,4,-3,1
CC1Cc2ccccc2N1Cc1cccc(S(=O)(=O)N(C)C)c1 (centres undefined),-9,0,99*,-3,-6,20
Cn1c(-c2ccccc2)n[nH]c1=S,7,0,93*,-2,-7,-8
CN1C/C(=C\c2ccc(N3CCOCC3)cc2)C(=O)/C(=C/c2ccc(N3CCOCC3)cc2)C1,-12,0,79*,-8,-10,3
Cc1ccc(CS(=O)Cc2ccc(C(=O)NCc3ccccc3Cl)o2)cc1 (centres undefined),-7,0,-2,-4,-5,32
O=C(CSc1nc(=O)n(CCCN2CCOCC2)c2c1CCCC2)Nc1ccc(Cl)cc1,-4,0,96*,-8,-1,.
Cc1cc(C(=O)CSc2nnc(-c3ccccc3)n2-c2ccccc2)c(C)n1-c1ncn[nH]1,-6,0,-6,5,-2,75*
C=CCN=C1NC(c2ccc(F)cc2)C(C(=O)OC)=C(C)N1C (centres undefined),.,.,.,-1,.,.
COc1cc(NC(=O)c2ccco2)c(OC)cc1NC(=O)CSc1ncc(-c2ccc(F)cc2)[nH]1,-7,0,39,-9,-3,74*
C=CC[C@@H]1NN2C(=O)[C@@H](CCCC)[C@@H]3c4ccccc4C=NN3[C@@H]2c2ccccc21,.,.,.,-1,.,.
Cc1cc(Nc2nc(Cl)c(Cl)cc2Cl)n(-c2ccccc2)n1,-7,0,-1,-1,-3,4
COCc1nnc(NC(=O)c2ccc(S(=O)(=O)N(CC(C)C)CC(C)C)cc2)o1,-4,0,95*,22,-3,57
CCCN(CC(=O)Nc1ccccc1Br)CC(=O)Nc1ccc(F)c(F)c1F,-4,0,.,-6,3,-9
O=C(c1cc(F)ccc1F)N1CCC(Oc2cccnc2)CC1,.,.,.,1,.,.
O=C(CSc1ccc2ccccc2n1)N/N=C/c1ccccc1O,1,0,-14,7,1,33
Cc1ccc([C@H]2C[C@]34CN(Cc5ccccc5)S(=O)(=O)[C@H]3C[C@H]2O4)cc1,.,.,.,0,.,.
CC(=O)N1CCN(c2ccc(NCc3ccc(-c4cccc(Cl)c4)o3)cc2)CC1,-2,1,85*,.,-3,.
C#CCSc1nnc(CSc2nc3ccccc3s2)n1-c1ccccc1,-5,0,-4,6,0,76*
COC(=O)[C@@]1(C(C)C)N=C(c2cc(OC)c(OC)c(OC)c2)[C@]2(O1)C(=O)N(Cc1cn(-c3ccccc3)nn1)c1cccc(Cl)c12,.,.,.,9,.,.
O=C(O)CCC(C(=O)O)N1C(=O)C2C3CCC(C3)C2C1=O (centres undefined),.,0,.,1,.,.
